Screens from PubChem.
ADAM10 inh: inhibits human ADAM10; O14672; recombinant ADAM10, EDANS/DABCYL FRET peptide cleavage, 3 h; inhibition, % at 7 µM; actives 0.62% (n = 370,000); AID 720582;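 active means inhibition above a per-campaign cutoff equal to the mean of compounds falling between control-based bounds plus 3 SD, cut at about 20% in these data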
ADAM17 inh: inhibits human ADAM17. P78536. recombinant ADAM17, EDANS/DABCYL FRET peptide cleavage. inhibition, % at 6.95 µM. actives 0.83% (n = 370,000);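 active means inhibition above the mean of compounds lying between control limits plus 3 SD, set per campaign, cut at about 8.5% in these data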
rRNA inh HTS: inhibitors of bacterial rRNA selective over humanized ribosomes | E. coli WT GFP vs humanized-ribosome RFP mutants, fluorescence, 24 h; hits give low values; DMSO median 0, no signal -100 | GFP signal change (wild-type ribosome), % (concentration not given with the values) | actives 1.6% (n = 350,000) | AID 720706;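 active means significant combined selectivity score with lowered wild-type GFP, culture density cut under 30%, mutant RFP and density less affected; inactive means any of these conditions unmet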
FGF22 binding: FGF22 (human) thermal shift binding; activity (Tm shift, normalised), % at 9.99 µM; actives 1.5% (n = 340,000); recombinant FGF22 thermal shift, SYPRO orange fluorescence; percent of sucrose octasulfate shift, DMSO zero;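 active means mean Tm shift, scaled 0 neutral to 100 positive control, at about 1.3% or above, every replicate too, limit read from the data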
Target sequence (Q9HCT0 whole entry, looked up): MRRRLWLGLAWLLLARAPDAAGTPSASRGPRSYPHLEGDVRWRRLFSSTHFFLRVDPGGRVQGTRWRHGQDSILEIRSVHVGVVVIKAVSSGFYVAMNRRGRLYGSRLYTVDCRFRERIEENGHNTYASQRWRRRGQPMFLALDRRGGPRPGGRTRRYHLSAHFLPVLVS
KLK7 zymogen act: proKLK7 (human) activation, primary screen | P49862 | purified proKLK7, EDANS-DABCYL substrate fluorescence; 100% is mature enzyme control, 0% vehicle | activation, % at 7 µM | actives 0.9% (n = 370,000) | AID 652039;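 active means activation above the mean of all tested compounds plus 3 SD, computed per campaign excluding outliers beyond control limits, cut at about 13% in these data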
Target sequence (P49862 whole entry, looked up): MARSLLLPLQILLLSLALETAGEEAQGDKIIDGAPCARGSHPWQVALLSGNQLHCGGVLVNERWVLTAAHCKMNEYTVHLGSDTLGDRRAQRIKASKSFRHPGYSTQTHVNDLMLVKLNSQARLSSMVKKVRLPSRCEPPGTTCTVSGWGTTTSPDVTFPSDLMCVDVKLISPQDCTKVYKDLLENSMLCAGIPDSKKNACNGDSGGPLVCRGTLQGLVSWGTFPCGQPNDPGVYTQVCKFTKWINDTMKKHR
KLK7 act conf: proKLK7 activation, confirmation. shares compounds with KLK7 zymogen act. purified proKLK7, EDANS-DABCYL substrate fluorescence; scaled: vehicle 0, mature enzyme 100. activation, % at 7 µM. actives 68% (n = 3,200);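 active means activation, as change over the incubation, above the mean of all tested compounds plus 3 SD, cut at about 13% in these data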
EDANS-DABCYL int: counter-screen for kallikrein-7 activators: EDANS-DABCYL optical interference; shares compounds with KLK7 zymogen act; EDANS-DABCYL substrate fluorescence interference, no enzyme, 4 h; solvent 0%, active enzyme control 100%; activation, % at 7 µM; actives 80% (n = 3,200); AID 686952;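 active means activation above the all-compound mean plus 3 SD, ignoring values outside control-based bounds, cut at about 4.8% in these data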;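 further: value is the 4 h activation minus the activation read at time zero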
EDANS interf: optically interferes with EDANS-DABCYL fluorescence, kallikrein-7 activator counter-screen. actives 20% (n = 250). EC50, µM. shares compounds with KLK7 zymogen act. EDANS-DABCYL peptide fluorescence interference, no enzyme;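 active means compounds that raise the fluorescence signal in this interference counterscreen, with EC50 at or below 10 µM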;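 further: intact quenched peptide substrate alone read at 355 nm excitation and 520 nm emission; signal is fluorescence gain from T0 to T4 after four hours at room temperature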
Large screens that a line does not name were inactive (follow-up assays come after a bar, where shown). Compounds with a hit are over-represented: about 3.8% of the library has one in this group of screens.

O=c1oc2c(CN3CCOCC3)c(O)c(Cl)cc2c2c1CCC2	KLK7 zymogen act 121.5 (no result: rRNA inh HTS, FGF22 binding) | KLK7 act conf 80.7 | EDANS-DABCYL int 78.2
CCCC#Cc1ccc2c(c1)[C@@H]1[C@@H](CCN1C(=O)C1CC1)[C@@H](CO)N2	none (no result: ADAM10 inh, ADAM17 inh, FGF22 binding, KLK7 zymogen act)
COC(=O)C1=C(C)N(Cc2cccc(C(F)(F)F)c2)C(=NCc2ccc3c(c2)OCO3)NC1c1ccccc1 (stereo unspecified)	none
COc1ccc(-c2oc3c(c2C#CC(C)(C)O)C(OC)CCC3)cc1 (stereo unspecified)	KLK7 zymogen act 23 | KLK7 act conf inactive | EDANS-DABCYL int inactive
Clc1ccc2nc3ccccn3c2c1	KLK7 zymogen act 22.4 (no result: rRNA inh HTS, FGF22 binding) | KLK7 act conf 41.1 | EDANS-DABCYL int 43.8
CN(C)c1oc(/C=C/c2ccccc2)nc1C#N	KLK7 zymogen act 58 | KLK7 act conf 69 | EDANS-DABCYL int 62
CCOc1ccc(C(=O)NCC(=O)OCC(=O)N2CCC(C)CC2)cc1	none (no result: FGF22 binding)
CN(Cc1ccccc1F)Cc1cc(=O)oc2cc(O)c(Cl)cc12	KLK7 zymogen act 60 | KLK7 act conf 68 | EDANS-DABCYL int 61
CCN(C(=O)CSc1nc2ccc([N+](=O)[O-])cc2s1)c1c(N)n(Cc2ccccc2)c(=O)[nH]c1=O	none
N#Cc1cc2cc3c(cc2nc1N1CCOCC1)OCO3	KLK7 zymogen act 18 (no result: rRNA inh HTS, FGF22 binding) | KLK7 act conf 114 | EDANS-DABCYL int 123
COc1cc2c(cc1OC)/C(=C/C(=O)N1CCOCC1)NC(C)(C)C2	KLK7 zymogen act 60 (no result: rRNA inh HTS, FGF22 binding) | KLK7 act conf inactive | EDANS-DABCYL int 13
CCN1CCN(c2nc3c(C)cccn3c(=O)c2/C=C(\C#N)C(=O)NCCOC)CC1	KLK7 zymogen act 29.8 | KLK7 act conf 19.6 | EDANS-DABCYL int 20.8
COc1cccc(CN(C)C(=O)c2cc(-c3ccc(OC)c(OC)c3)nc3ccccc23)c1	none
O=C(C[C@H]1CC[C@H]2[C@@H](COC[C@H](O)CN2Cc2cc(F)ccc2F)O1)N1CCc2ccccc2C1	none (no result: ADAM10 inh, ADAM17 inh, KLK7 zymogen act)
CN1C(=O)c2cccc3c(S(=O)(=O)N(C)C)ccc1c23	KLK7 zymogen act 49 | KLK7 act conf 66 | EDANS-DABCYL int 73
COCC(C)n1c(SCC(=O)N2CC(=O)Nc3ccccc32)nc2ccccc2c1=O (stereo unspecified)	none
COC(=O)C1=C(C)Nc2nnnn2C1c1cccnc1 (stereo unspecified)	none (no result: rRNA inh HTS, FGF22 binding)
Cc1ccc(-c2cc(C(=O)NCc3ccco3)c3ccccc3n2)s1	KLK7 zymogen act 15.6 (no result: rRNA inh HTS, FGF22 binding) | KLK7 act conf 21.6 | EDANS-DABCYL int 65.4
COc1ccc2c3c([nH]c2c1)[C@@H](CO)N(C(=O)c1ccncc1)CC31CN(Cc2cccnc2)C1	none (no result: ADAM10 inh, ADAM17 inh, FGF22 binding, KLK7 zymogen act)
Cc1noc(C)c1NC(=O)N(C)C[C@@H]1Oc2ncc(C#CCN(C)C)cc2C(=O)N([C@@H](C)CO)C[C@H]1C	none (no result: ADAM10 inh, ADAM17 inh, KLK7 zymogen act)
N=c1c(C(=O)NC2CCCC2)cc2c(=O)n3ccccc3nc2n1CC1CCCO1 (stereo unspecified)	KLK7 zymogen act 105.4 | KLK7 act conf 33.3 | EDANS-DABCYL int 24.9 | EDANS interf inactive
COc1ccc(OC)c(NC(=O)c2cc(S(=O)(=O)NCc3ccco3)ccc2F)c1	KLK7 zymogen act 13 (no result: rRNA inh HTS, FGF22 binding) | KLK7 act conf inactive | EDANS-DABCYL int inactive
Cc1cccn2c(=O)c(/C=C(\C#N)C(N)=O)c(N3CCN(Cc4ccc5c(c4)OCO5)CC3)nc12	KLK7 zymogen act 15.1 (no result: rRNA inh HTS) | KLK7 act conf inactive | EDANS-DABCYL int inactive
CN(C)CCCN(C(=O)/C=C/c1cccs1)c1nc2ccc(F)cc2s1	KLK7 zymogen act 35 | KLK7 act conf 154 | EDANS-DABCYL int 232
Cc1cc2c(cc1S(=O)(=O)N1CCN(c3cccc(C(F)(F)F)c3)CC1)OCC(=O)N2	none
Cc1ccc(S(=O)(=O)c2c(N)n(CCCO)c3nc4ccccc4nc23)cc1	KLK7 zymogen act 14 (no result: rRNA inh HTS, FGF22 binding) | KLK7 act conf inactive | EDANS-DABCYL int inactive
